Assay results from PubChem BioAssay.
Active and inactive are the calls of the source. Unless noted, how the calls were made is not given here.

Tests used:
[1] = test system: Wnt5a (protein binding on small-molecule microarray); experiment: Wnt5a binders on small-molecule microarray, primary screen, biophysical, 635/667 nm fluorescence (AID 1142); settings: 635 nm fluorescence, higher = more signal;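 further: fluorescence read at 667 nm with signal to noise per printed feature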
[2] = cell viability in Huh7 cells, primary screen, cytotoxicity control for HCV replication inhibitor project, CellTiter-Glo luminescence, basal, 48 h (AID 1143); settings: Huh7 HCV replicon, higher = more signal, called active from +8 up or from −8 down;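 further: Huh7 hepatoma cells carrying a hepatitis C replication reporter with no stimulus; test concentration not given here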
[3] = P. aeruginosa biofilm formation inhibitors, primary screen, PAO1 strain, BacTiter-Glo luminescence, LB-PBS (AID 1144); settings: 12 h, higher = more signal
[4] = CREB reporter modulators without forskolin, primary screen, cell-based, PC12, CRE-LacZ reporter, unstimulated (AID 1145); settings: no forskolin, luminescence, 4.5 h, higher = more signal, called active from +8 up or from −8 down
[5] = CREB reporter modulators under forskolin, primary screen, cell-based, PC12, CRE-LacZ reporter, forskolin-stimulated (AID 1146); settings: luminescence, 4.5 h, higher = more signal, called active from +8 up or from −8 down;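 further: PC12 cells with 6xCRE LacZ reporter stimulated by forskolin 10 µM; beta-galactosidase reporter signal reflecting CREB driven transcription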
[6] = target: Streptavidin (Streptomyces avidinii) (UniProt P22629); experiment: streptavidin binders on small-molecule microarray, primary screen, artefact control for SMM compound annotation, biophysical, 635/667 nm fluorescence (AID 1147); settings: streptavidin binding, higher = more signal;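 further: signal reflects streptavidin binding to arrayed compounds as a control protein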
[7] = small-molecule binders of probe aInhba, primary screen, biochemical, small-molecule microarray, 635/667 nm fluorescence (AID 1148); settings: higher = more signal;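 further: score merges 667nm spot fluorescence with signal-to-noise for antibody binding to printed compounds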
[8] = target: Torsin-1A (Homo sapiens) (UniProt O14656); experiment: torsin A binders from cell lysate, primary screen, small-molecule microarray, wild-type, 635/667 nm (AID 1149); settings: COS7 hTOR1A-WT lysate, 635 nm fluorescence, higher = more signal
[9] = target: Torsin-1A (Homo sapiens) (UniProt O14656); experiment: small-molecule binders of mutant TOR1A in lysate, primary screen, cell lysate, small-molecule microarray, COS7 lysate, 635/667 nm fluorescence (AID 1150); settings: COS7 hTOR1A mutant lysate, 635 nm fluorescence, higher = more signal;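 further: score pools 667 nm emission and signal to noise measuring lysate protein binding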
[10] = test system: Sonic hedgehog protein (Shh); experiment: small-molecule binders of Shh protein, primary screen, biochemical, small-molecule microarray, 635/667 nm fluorescence (AID 1151); settings: small-molecule microarray binding, 635 nm fluorescence; higher = more signal;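 further: Shh protein binding to compounds spotted on small-molecule microarray slides; score combines spot fluorescence intensity with signal-to-noise across triplicate slides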
[11] = E. coli DRC41 culture turbidity changes, primary screen, E. coli filamentation inducer project, strain DRC41, OD650, 48 h (AID 1152);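 further: E. coli MC1000 strain DRC41 lacking acrAB efflux pump and sulA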; settings: E. coli DRC41 (acrAB sulA), higher = more signal, called active from +8 up or from −8 down
[12] = small-molecule binders of probe aLefty1, primary screen, biochemical, small-molecule microarray, 635/667 nm fluorescence (AID 1153); settings: higher = more signal;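 further: score merges spot fluorescence with signal-to-noise ratio from the scanned slide images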
[13] = PSAC antagonists in infected red cells, primary screen, cell-based, P. falciparum Indochina, OD700, 1 h (AID 1154); settings: P. falciparum Indochina infected RBC osmotic lysis, higher = more signal, called active from +8 up or from −8 down
[14] = PSAC antagonists in infected red cells, primary screen, cell-based, P. falciparum Indochina, OD700, 2 h (AID 1155);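 further: lysis reports solute entry through the parasite surface anion channel PSAC; channel blockers reduce lysis of infected cells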; settings: P. falciparum Indochina infected erythrocytes, osmotic lysis OD700; higher = more signal, called active from +8 up or from −8 down
[15] = osmotic lysis modulators in infected erythrocytes, primary screen, PSAC antagonist project, cell-based, P. falciparum Indochina, OD700, 3 h (AID 1156); settings: higher = more signal, called active from +8 up or from −8 down
[16] = PSAC antagonists in infected red cells, primary screen, cell-based, P. falciparum Indochina, OD700, 18 h (AID 1157); settings: P. falciparum Indochina infected erythrocytes, osmotic lysis OD700, 18 h; higher = more signal, called active from +8 up or from −8 down
[17] = modulators of S6 phosphorylation in cells, primary screen, cell-based, A549, cytoblot, luminescence, serum-stimulated (AID 1158); settings: A549 phospho-S6 cytoblot, 5 h, higher = more signal;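 further: serum-stimulated A549 lung adenocarcinoma cells; signal is phosphorylated S6 detected by cytoblot immunostaining with HRP secondary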
[18] = target: NADPH oxidase 2 (Homo sapiens) (UniProt P04839); experiment: NOX2-dependent H2O2 signal modulators, primary screen, NOX inhibitor project, cell-based, HEK293-NOX2, PMA-stimulated, Amplex Red fluorescence (AID 1159); settings: 45 min, higher = more signal, called active from +8 up or from −8 down; further: test concentration not given here
[19] = target: NADPH oxidase 4 (Homo sapiens) (UniProt Q9NPH5); experiment: NOX4-dependent H2O2 signal modulators, primary screen, NOX inhibitor project, cell-based, HEK293-NOX4, tetracycline-induced, Amplex Red fluorescence (AID 1160); settings: 45 min, higher = more signal, called active from +8 up or from −8 down
[20] = target: NADPH oxidase 5 (Homo sapiens) (UniProt Q96PH1); experiment: NOX5-dependent H2O2 signal modulators, primary screen, NOX inhibitor project, cell-based, HEK293-NOX5, Amplex Red fluorescence (AID 1161); settings: HEK293-NOX5, ionomycin, 45 min, higher = more signal
Sequence of NADPH oxidase 5 (Homo sapiens) (Q96PH1 whole entry, looked up): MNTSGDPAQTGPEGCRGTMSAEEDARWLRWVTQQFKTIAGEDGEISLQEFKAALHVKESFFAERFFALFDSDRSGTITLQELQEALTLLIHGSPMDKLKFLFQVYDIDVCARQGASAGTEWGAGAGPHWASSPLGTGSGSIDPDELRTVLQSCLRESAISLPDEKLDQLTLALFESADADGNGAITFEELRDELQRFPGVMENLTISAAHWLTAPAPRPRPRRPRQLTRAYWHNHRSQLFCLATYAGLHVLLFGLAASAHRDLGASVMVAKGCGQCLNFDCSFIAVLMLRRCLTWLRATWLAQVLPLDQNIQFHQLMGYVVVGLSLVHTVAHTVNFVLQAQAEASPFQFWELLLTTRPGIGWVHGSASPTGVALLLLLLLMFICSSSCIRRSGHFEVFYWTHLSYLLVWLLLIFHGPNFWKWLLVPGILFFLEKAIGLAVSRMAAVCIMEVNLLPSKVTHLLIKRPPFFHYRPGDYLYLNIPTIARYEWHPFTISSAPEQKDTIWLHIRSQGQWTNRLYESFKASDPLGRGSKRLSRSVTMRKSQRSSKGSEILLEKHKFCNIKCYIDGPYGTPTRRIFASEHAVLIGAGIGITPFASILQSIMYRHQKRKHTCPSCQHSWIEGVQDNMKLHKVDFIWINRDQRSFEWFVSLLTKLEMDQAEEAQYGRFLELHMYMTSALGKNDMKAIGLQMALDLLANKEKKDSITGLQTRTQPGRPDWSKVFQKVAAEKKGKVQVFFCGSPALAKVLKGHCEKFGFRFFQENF

Sequence of NADPH oxidase 2 (Homo sapiens) (P04839 whole entry, looked up): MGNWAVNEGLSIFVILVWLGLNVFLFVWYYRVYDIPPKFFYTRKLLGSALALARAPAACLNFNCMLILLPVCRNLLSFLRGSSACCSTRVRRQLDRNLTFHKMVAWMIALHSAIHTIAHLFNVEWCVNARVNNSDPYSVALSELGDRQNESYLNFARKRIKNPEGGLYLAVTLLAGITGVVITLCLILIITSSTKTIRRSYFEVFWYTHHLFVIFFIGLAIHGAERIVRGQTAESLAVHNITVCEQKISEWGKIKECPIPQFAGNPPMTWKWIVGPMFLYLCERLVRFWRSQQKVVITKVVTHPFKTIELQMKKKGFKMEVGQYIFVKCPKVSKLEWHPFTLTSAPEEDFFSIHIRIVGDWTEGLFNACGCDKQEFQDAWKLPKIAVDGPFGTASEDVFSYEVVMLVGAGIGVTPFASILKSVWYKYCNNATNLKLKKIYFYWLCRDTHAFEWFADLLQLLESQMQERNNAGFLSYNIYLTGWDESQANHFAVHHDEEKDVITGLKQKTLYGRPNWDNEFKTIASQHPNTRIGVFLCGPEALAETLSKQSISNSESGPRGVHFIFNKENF
Sequence of NADPH oxidase 4 (Homo sapiens) (Q9NPH5 whole entry, looked up): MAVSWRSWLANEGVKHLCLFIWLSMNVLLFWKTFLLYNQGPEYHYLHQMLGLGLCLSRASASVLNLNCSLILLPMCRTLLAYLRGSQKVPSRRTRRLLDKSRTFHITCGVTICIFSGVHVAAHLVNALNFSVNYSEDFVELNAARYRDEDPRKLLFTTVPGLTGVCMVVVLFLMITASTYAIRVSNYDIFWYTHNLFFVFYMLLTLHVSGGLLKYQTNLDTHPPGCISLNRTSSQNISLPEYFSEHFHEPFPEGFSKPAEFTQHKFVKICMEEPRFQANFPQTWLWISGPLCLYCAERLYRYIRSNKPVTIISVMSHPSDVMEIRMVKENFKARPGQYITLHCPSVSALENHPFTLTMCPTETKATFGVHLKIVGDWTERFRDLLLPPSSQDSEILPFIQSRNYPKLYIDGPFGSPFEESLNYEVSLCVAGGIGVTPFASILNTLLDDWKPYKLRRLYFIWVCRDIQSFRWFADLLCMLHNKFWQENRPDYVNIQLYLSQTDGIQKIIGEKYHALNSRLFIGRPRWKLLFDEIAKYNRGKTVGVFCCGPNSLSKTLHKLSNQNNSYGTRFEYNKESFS
Sequence of Torsin-1A (Homo sapiens) (O14656 whole entry, looked up): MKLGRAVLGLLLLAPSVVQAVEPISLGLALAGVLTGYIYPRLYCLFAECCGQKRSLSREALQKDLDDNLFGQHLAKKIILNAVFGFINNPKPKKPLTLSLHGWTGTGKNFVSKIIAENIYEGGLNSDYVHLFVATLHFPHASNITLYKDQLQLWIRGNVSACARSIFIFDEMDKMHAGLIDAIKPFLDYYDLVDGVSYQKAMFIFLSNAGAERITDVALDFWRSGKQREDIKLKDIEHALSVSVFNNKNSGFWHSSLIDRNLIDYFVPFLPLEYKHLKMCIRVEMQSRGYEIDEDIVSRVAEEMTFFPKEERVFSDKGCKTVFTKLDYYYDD
Sequence of Streptavidin (Streptomyces avidinii) (P22629 whole entry, looked up): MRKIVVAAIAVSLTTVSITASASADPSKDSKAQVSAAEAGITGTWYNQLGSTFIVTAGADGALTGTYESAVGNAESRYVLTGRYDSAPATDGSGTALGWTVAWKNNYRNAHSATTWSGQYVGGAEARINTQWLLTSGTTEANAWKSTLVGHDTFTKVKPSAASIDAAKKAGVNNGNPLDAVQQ

SMILES	composite z-score [1]	z-score [2]	z-score [3]	z-score [4]	z-score [5]	composite z-score [6]	composite z-score [7]	composite z-score [8]	composite z-score [9]	composite z-score [10]	z-score [11]	composite z-score [12]	z-score [13]	z-score [14]	z-score [15]	z-score [16]	z-score [17]	z-score [18]	z-score [19]	z-score [20]
CCOC(=O)CCN1C(=O)[C@H]2[C@H]3[C@H](O)[C@H](O)CC(=NNC(=O)OCC)[C@H]3CC[C@H]2C1=O	-0.034	-1.63 (inactive)	1.25 (inactive)	-0.202 (inactive)	0.531 (inactive)	-0.58	-0.24	0.0668	0.204	1.1	-0.793 (inactive)	-0.0611	3.88 (inactive)	0.635 (inactive)	1 (inactive)	1.07 (inactive)	-0.242	0.415 (inactive)	-0.702 (inactive)	-4.72
CC(CCN1CCc2nc(-c3ccccc3)c(-c3ccccc3)cc2C1)=NO[C@@H](C)c1cc(-c2c(C)cc(C)cc2C)no1	-0.405	-2.58 (inactive)	-0.832 (inactive)	2.71 (inactive)	-0.426 (inactive)	2.15	-0.159	0.199	0.153	-0.387	-1.03 (inactive)	-0.0099	-0.0185 (inactive)	-0.429 (inactive)	1.5 (inactive)	-1.37 (inactive)	0.831	-0.861 (inactive)	-0.901 (inactive)	-0.296
CC(=O)OC[C@H]1O[C@H](CCON=C(C)C)C=C[C@@H]1OC(C)=O	0.0141	0.702 (inactive)	0.249 (inactive)	-0.715 (inactive)	0.383 (inactive)	0.17	-0.038	-0.0297	-0.115	0.427	-1.66 (inactive)	-0.0412	0.158 (inactive)	0.328 (inactive)	-0.599 (inactive)	0.196 (inactive)	-0.71	0.0813 (inactive)	0.151 (inactive)	-0.227
O=C1C[C@@H](O)[C@@H](O)[C@@H]2[C@@H]3C(=O)N(C4CCCCC4)C(=O)[C@@H]3CC[C@@H]12	0.0446	0.0366 (inactive)	0.749 (inactive)	-0.0223 (inactive)	-0.393 (inactive)	0.148	-0.145	-0.0977	0.311	0.684	-0.348 (inactive)	-0.395	0.733 (inactive)	0.14 (inactive)	0.265 (inactive)	-0.0387 (inactive)	-0.604	-0.0439 (inactive)	0.468 (inactive)	0.0192
CCOC(=O)[C@H](CC(C)C)NC(=O)CCC1CC(OC(=O)NCc2ccc3c(c2)OCO3)CC2(CCCC(COC(=O)NCCOC)O2)O1 (stereo not given in full)	-0.0334	-0.413 (inactive)	0.211 (inactive)	0.56 (inactive)	0.59 (inactive)	0.0301	-0.0006	-0.0402	0.354	1.46	-2.3 (inactive)	0.292	1.3 (inactive)	0.529 (inactive)	-0.535 (inactive)	0.0508 (inactive)	-0.421	-0.288 (inactive)	-0.0492 (inactive)	0.144
Cc1ccc(S(=O)(=O)N[C@@H]2COC(=O)CC=C[C@@H](C)[C@H](NS(=O)(=O)c3ccc(C)cc3)COC(=O)[C@H](C)NC(=O)CC=C[C@H]2C)cc1	-0.0175	0.218 (inactive)	-0.88 (inactive)	-0.38 (inactive)	-0.863 (inactive)	-0.508	-0.121	-0.0787	0.0835	0.427	0.328 (inactive)	-0.147	-0.434 (inactive)	-0.159 (inactive)	-0.207 (inactive)	0.106 (inactive)	0.378	-6.49 (inactive)	0.375 (inactive)	-0.545
COc1ccc(O[C@H]2C=C[C@@H](c3ccccc3)O[C@@H]2COC(=O)CCC(C)=NOC[C@@H](O)COCc2ccco2)cc1	-1.31	-1.42 (inactive)	0.104 (inactive)	3.94 (inactive)	-0.215 (inactive)	-2.51	-0.443	-6.12	-2.73	-1.09	-1.45 (inactive)	-1.43	6.71 (inactive)	-1.05 (inactive)	0.382 (inactive)	-2.06 (inactive)	1.18	-3.53 (inactive)	-0.876 (inactive)	-4.55
CCN1C(=O)[C@H]2[C@H]3[C@H](O)[C@H](O)CC(=NOCC(C)C)[C@H]3CC[C@H]2C1=O	-0.0772	0.306 (inactive)	0.138 (inactive)	-0.202 (inactive)	0.13 (inactive)	0.342	-0.0774	-0.284	0.303	0.599	0.552 (inactive)	-0.0658	-0.135 (inactive)	-0.0288 (inactive)	-0.369 (inactive)	-0.433 (inactive)	-0.812	-5.92 (inactive)	0.358 (inactive)	-0.231
C=CC[C@@H]1C=C[C@H](ON=C(C)CCN2CCCCc3nc(C)c(C)cc32)[C@@H](CO)O1	0.291	-1.25 (inactive)	0.701 (inactive)	1.72 (inactive)	0.578 (inactive)	-0.208	-0.179	2.03	1.52	2.05	-0.813 (inactive)	-0.0547	1.07 (inactive)	0.547 (inactive)	0.325 (inactive)	0.392 (inactive)	-0.53	-0.953 (inactive)	-0.352 (inactive)	-0.424
